Laboratory results: PubChem BioAssay (NCI)
Compounds without any hit were thinned out: in the full panel of roughly 79,000, 15% have a hit. Values without a mark were called inactive. Activity calls are given as the source filed them. Cut-off read from the data, not from the text of the source: active = growth inhibition above about 70%; inactive = the rest.

Test: NCI Yeast Anticancer Drug Screen. Data for the cln2 rad14 strain (AID 165);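 note: 0% = growth equal to vehicle treated cultures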
Conditions: S. cerevisiae cln2 rad14 strain, active compounds read high
Method: Growth inhibition of yeast strains with defined genetic alterations is measured as a screen for potential anti-cancer activity. Selected strains with alterations in DNA damage repair or cell cycle control were exposed to compounds and growth inhibition was measured relative to vehicle treated controls. The strain used in this assay is cln2 rad14

[1] = at 5.0 µM (retest, dose inferred, filed as 0.5)
[2] = at 50.0 µM (retest, dose inferred, filed as 5.0)

Structure (SMILES) | growth inhibition [1] | growth inhibition [2] | growth inhibition (at 50.0 µM)
O=c1[nH]c2cc(Cl)ccc2nc1/C=C(\O)c1ccccn1 | 8% | 64% | 34.1%
CCCCc1ccc(Nc2nc(N)c3[nH]cnc3n2)cc1 | 21% | 34% | 16.7%
CCCCC#CC(=O)OCCCCC | -5% | -2% | 25.1%
CN=c1ss/c(=N\C(=S)N(C)C)n1-c1ccccc1 | 8% | 13% | 4.45%
O=S(=O)(CC(Br)c1ccccc1)CC(Br)c1ccccc1 (configuration not stated) | -3% | 6% | 40%
COc1ccc2sc3c(C)ccc(NCC4CCCN5CCCCC45)c3c(=O)c2c1 (configuration not stated) | 16% | 85% (active) | 99.2% (active)
CC(C)c1cccc2sc(NC(=O)C(=O)C(C#N)c3cccc4ccccc34)nc12 (configuration not stated) | 3% | 8% | 13.2%
O=[N+]([O-])c1c(Cl)cccc1-c1c[nH]cc1Cl | -1% | 99% (active) | 90.9% (active)
O=C(CBr)Oc1ccc(-c2cccc(Br)c2)cc1 | -14% | 99% (active) | 98.6% (active)
CC(C)c1c(P(=O)(c2ccccc2)c2ccccc2)n(C)c2ccccc12 | -4% | 98% (active) | 85.5% (active)
CCC(C)SSc1ccccc1C(=O)Nc1ccc(Cl)cc1 (configuration not stated) | -5% | 85% (active) | 74.1% (active)
O=C(Nc1cc(Cl)ccc1Oc1cc(Cl)c(Cl)cc1S(=O)(=O)O)Nc1cc(Cl)ccc1Oc1cc(Cl)c(Cl)cc1S(=O)(=O)O | 23% | 56% | 76% (active)
CC(=O)OC1COC(n2nnc(C#N)c2C#N)C(OC(C)=O)C1OC(C)=O (configuration not stated) | 3% | 4% | 83% (active)
NC(=O)N/N=C/c1ccc(Cl)s1 | -1% | 10% | 52.5%
